Results: PubChem BioAssay AID738 (SRMLSC, 2007)
About 4,900 (5%) of roughly 98,000 compounds were called active. No stated cut-off is given here; in the data, active means inhibition above about 30%; inactive means the rest. This excerpt belongs to a sample that is enriched for actives.

Experiment: yeast control strain growth suppression – counter-screen for post-Golgi transport modulator project, primary screen (AID 738)
Details: efflux-deficient yeast background strain, growth absorbance A615, 16 h; at 10 µM; hits give high values

Row | Compound | inhibition
1 | O=C(CNS(=O)(=O)c1ccc(Br)s1)N1CCN(C(=O)c2ccco2)CC1 | -3.81% (inactive)
2 | Cc1cc(C)c2nc(NC(=O)c3ccc4c(c3)OCO4)sc2c1 | 21.3% (inactive)
3 | CCn1c(SCCC(C)C)nnc1-c1c[nH]c2ccccc12 | 56.1% (active)
4 | C=CCCC(=O)Nc1nc(C)c(-c2csc(Nc3ccc(Cl)cc3)n2)s1 | 50.3% (active)
5 | CCOc1ccc2[nH]c(=O)c(CN(Cc3nnnn3Cc3ccccc3)CC3CCCO3)cc2c1 (configuration not stated) | 0.14% (inactive)
6 | Cc1cc(N)n2nc(-c3ccc(C(C)(C)C)cc3)cc2n1 | 31% (active)
7 | O=C(NC1CCCCC1)C1CCCN(S(=O)(=O)c2cccs2)C1 (configuration not stated) | -12.5% (inactive)
8 | COc1ccc(Oc2c(Cl)cnn(-c3ccccc3)c2=O)cc1 | -3.86% (inactive)
9 | O=C(Nc1ccc2c(c1)OCCO2)c1ccncc1 | 31.6% (active)
10 | CCC(c1nnnn1Cc1ccco1)N(Cc1cc2cc(OC)ccc2[nH]c1=O)C1CCCCC1 (configuration not stated) | 29.9% (inactive)
11 | O=C1/C(=C/c2cccs2)CCc2ccccc21 | 12.8% (inactive)
12 | COc1ccc(Cc2nnc(SCC(=O)c3cccc([N+](=O)[O-])c3)n2C)cc1 | 3.08% (inactive)
13 | CCOC(=O)CSc1nnc(-c2cccc(Br)c2)o1 | 31.6% (active)
14 | CCc1nc(Nc2ccc3nccnc3c2)c2oc3ccccc3c2n1 | 4.28% (inactive)
15 | COc1cc2c(cc1OC)C(C(=O)NCc1ccco1)C1c3ccccc3CCN1C2=O (configuration not stated) | 4.7% (inactive)
16 | CCC(C)n1c(-c2cc(OC)c(OC)c(OC)c2)nc2nc3ccccc3nc21 (configuration not stated) | 38.7% (active)
17 | Cc1ccccc1OCc1nnc(SCC(=O)N2c3ccccc3Sc3ccc(Cl)cc32)o1 | 5.3% (inactive)
18 | CCOc1ccc(-n2c(N)c(C(=O)NCC3CCCO3)sc2=S)cc1 (configuration not stated) | 3.93% (inactive)
19 | CC(=O)Oc1ccc2c(C)c(CC(C)O)c(=O)oc2c1 (configuration not stated) | 9.1% (inactive)
20 | C=CCOc1cccc(CNn2cn[nH]c2=S)c1 | 5.3% (inactive)
21 | CS(=O)(=O)N(CC(=O)N1CCN(Cc2ccc3c(c2)OCO3)CC1)c1ccc2c(c1)OCO2 | 2.83% (inactive)
22 | O=C(C(NS(=O)(=O)c1cccc2nsnc12)c1ccccc1)N1CCN(c2ccccc2)CC1 (configuration not stated) | 2.02% (inactive)
23 | CCCCCOC(=O)NCCOC(=O)Nc1ccc(C(=O)OCC)cc1 | 43% (active)

Row | Compound | inhibition
24 | O=C(Cc1ccc(F)cc1)NC1CCCC1 | 20.8% (inactive)
25 | CC(C)OC(=O)CN1C(=O)c2ccccc2C1=O | 7.83% (inactive)
26 | Cc1cc(C)n(-c2nc(SCC(=O)N3CCCC3)c3c4c(sc3n2)CCCC4)n1 | 24.5% (inactive)
27 | Cc1cccc(OCc2nnc(SCc3nc4cc(C(F)(F)F)ccc4c(=O)[nH]3)o2)c1 | 2.6% (inactive)
28 | CCOc1ccc2nc(NCCNS(=O)(=O)c3ccccc3)c(C#N)cc2c1 | -2.23% (inactive)
29 | N=c1oc2ccccc2cc1C(=O)N/N=C/c1ccccc1 | -3.5% (inactive)
30 | COc1ccccc1Oc1ccc(S(=O)(=O)Nc2cccnc2)cc1 | 0.59% (inactive)
31 | CC(C)(C)c1nc(NCC2CCCO2)c2nnn(Cc3ccccc3)c2n1 (configuration not stated) | 12.5% (inactive)
32 | Cc1ccc2c(c1)c1ncn(CCC3=CCCCC3)c(=O)c1n2C | 21.9% (inactive)
33 | COc1ccc(C(C#N)Nc2ccc(C)cc2)cc1 (configuration not stated) | 1.82% (inactive)
34 | COc1ccc(N2CCN(Cc3cc(=O)oc4ccc5ccccc5c34)CC2)cc1 | 31% (active)
35 | C/C(=N/NC(=O)c1ccc(NC(=O)c2ccc(F)cc2)cc1)c1ccccc1 | 4.86% (inactive)
36 | Cc1ccc(/C=N/NC(=O)C(NC(=O)c2ccccc2)c2n[nH]c(=O)c3ccccc23)cc1 (configuration not stated) | 13.9% (inactive)
37 | COc1cc(Cl)c(C)cc1NC(=O)CSc1nnc(-c2ccco2)n1CC(C)C | 34% (active)
38 | O=C(ON=C1CCN(S(=O)(=O)c2ccccc2)CC1)c1ccc(Cl)cc1 | 13.6% (inactive)
39 | COc1ccc(CCNC(=O)COC(=O)c2ccc[nH]c2=O)cc1 | 8.99% (inactive)
40 | CCC(=O)NNc1cc(=O)c2c(=O)n(C)c(=O)n(C)c2[nH]1 | 0% (inactive)
41 | O=S(=O)(N/N=C\c1cccn1-c1ccccc1)c1ccc2ccccc2c1 | 16.6% (inactive)
42 | Cc1nc(Nc2ccc3c(c2)OCCO3)c2nnn(Cc3ccccc3Cl)c2n1 | 57.3% (active)
43 | O=C(O)c1cnn2c(C(F)(F)F)cc(-c3ccccc3)nc12 | -4.57% (inactive)
44 | c1ccc(-n2nnnc2NC2CCCCCC2)cc1 | 2.73% (inactive)
45 | CCCn1nc2cc(C(=O)NCc3ccccc3)ccc2c1OCC | -6.87% (inactive)
46 | CCOc1ccc(CNC(=O)C2CCC(=O)N2C2CCCC2)cc1OC (configuration not stated) | 13.3% (inactive)

Row | Compound | inhibition
47 | COc1ccc(-c2nc3ccccc3n2CCC(C)C)cc1OC | 44.3% (active)
48 | CCOC(=O)Nc1ccc(S(=O)(=O)N(C)C(C)C)cc1 | 4.8% (inactive)
49 | C=CCOC(=O)C1=C(C)NC(C)=C(C(=O)OCC=C)C1c1cccs1 | 39.5% (active)
50 | Cc1n[nH]c(=S)n1/N=C/c1ccc(Br)o1 | 49.4% (active)
51 | O=C(/C=C/c1cccs1)c1cc(Cl)ccc1OC(=O)N1CCOCC1 | 16.3% (inactive)
52 | CC(C)CC(=O)N/C(N)=N/c1nc2ccccc2s1 | 13.9% (inactive)
53 | c1cnc(Nc2nc(-c3ccc4ccccc4c3)cs2)nc1 | 2.57% (inactive)
54 | O=C(/C=C/c1cc2c(cc1Br)OCO2)NCc1ccc(Cl)cc1 | 9.36% (inactive)
55 | CCOC(=O)CN1C(=O)C(=O)c2cc(C)ccc21 | 5.42% (inactive)
56 | C/C(=N\NC(=O)c1ccccc1C)c1ccc(N2CCOCC2)cc1 | -0.44% (inactive)
57 | COC(=O)c1ccc(Sc2ccc(F)cc2)c(N)c1 | 7.42% (inactive)
58 | CCOc1c(Cl)cc(/C=N/O)cc1OC | -0.28% (inactive)
59 | O=C(c1ccc(Cl)cc1)c1ccc(OCC(O)CN2CCCCC2)cc1 (configuration not stated) | 7.05% (inactive)
60 | Cc1ccc(C(=O)N2CCCCCC2)cc1Br | 16.6% (inactive)
61 | Cc1cc(C)cc(NS(=O)(=O)c2ccc(Oc3ncc(C(F)(F)F)cc3Cl)cc2)c1 | 33% (active)
62 | CSc1ccc(C#N)cc1NC(=O)c1ccc(Cl)cc1 | -4.75% (inactive)
63 | CCNC(=S)Nc1cccc(Cl)c1C | 3.81% (inactive)
64 | Cc1nn(C)c(Oc2ccc(Cl)cc2)c1C=O | 2.69% (inactive)
65 | CC1C/C(=N/NC(=O)c2cccs2)CC(C)(C)C1 (configuration not stated) | 9.76% (inactive)
66 | CCOc1ccc(C(=O)Nc2cc(OC)ccc2OC)cc1 | -3.51% (inactive)
67 | CC(=O)c1cccc(NC(=O)Nc2ccc(C)cc2)c1 | 0.29% (inactive)
68 | Cc1ccc(C(=O)c2c(NC(=O)c3ccncc3)sc3c2CCCC3)cc1 | 65.8% (active)
69 | O=[N+]([O-])c1cccc(-c2nnc3c4ccccc4c4ccccc4n23)c1 | 6.93% (inactive)

Row | Compound | inhibition
70 | CC1=NN(C(=O)c2ccccc2Br)C(O)(c2cccnc2)C1 (configuration not stated) | 9.36% (inactive)
71 | Cc1cccc(N2CCN(C(=O)CN(C)S(=O)(=O)c3ccc4c(c3)CCC(=O)N4)CC2)c1C | 6.36% (inactive)
72 | CCCCn1c(=S)[nH]c2cc(S(=O)(=O)N3CCCCC3)ccc21 | 6.51% (inactive)
73 | CC1=NN(C(=O)Cc2ccc(C)cc2)C(O)(c2cccnc2)C1 (configuration not stated) | 4.82% (inactive)
74 | CCOC(=O)c1cnc(-c2ccccc2)nc1Oc1ccc(C)cc1 | 4.35% (inactive)
75 | Cc1occc1C(=O)NNC(=S)NCC(C)C | 3.2% (inactive)
76 | COc1ccc(-c2ccc(Nc3ccc(S(=O)(=O)N4CCCC4)cc3)nn2)cc1OC | -1.56% (inactive)
77 | O=c1c2ccccc2nc2n1C(CSCc1ccccc1)CS2 (configuration not stated) | 3.79% (inactive)
78 | COc1cc(/C=N/NC(=O)Nc2ccccc2)ccc1OCCOc1ccccc1C | -1.48% (inactive)
79 | OC(COc1cccc(OCC(O)CN2CCCC2)c1)CN1CCCC1 (configuration not stated) | 0.3% (inactive)
80 | CCC(O)CNc1nc(-n2nc(C)cc2C)nc2sc3c(c12)CC(C)(C)OC3 (configuration not stated) | -1.72% (inactive)
81 | CC(C)C(NS(=O)(=O)c1cccs1)C(=O)Nc1nc(C(C)(C)C)cs1 (configuration not stated) | 16.8% (inactive)
82 | COC(=O)c1[nH]c2ccccc2c1NC(=O)CN1CCCc2ccccc21 | 43.4% (active)
83 | O=S(=O)(c1ccccc1)N(CC(O)CN1CCCCC1)c1ccccc1 (configuration not stated) | -1.97% (inactive)
84 | CCN(CC)S(=O)(=O)c1cc([N+](=O)[O-])ccc1NNC(=O)Nc1ccccc1 | 5.17% (inactive)
85 | O=C(Nc1ccccc1)O/N=C1\CCCCC1c1ccc([N+](=O)[O-])cc1[N+](=O)[O-] (configuration not stated) | 47.9% (active)
86 | CCC(c1nnnn1Cc1ccco1)N(CCc1ccccc1)Cc1cc2ccc(OC)cc2[nH]c1=O (configuration not stated) | 5.86% (inactive)
87 | COCCOC(=O)C1=C(C)NC(=O)CC1c1cc2c(cc1Br)OCO2 (configuration not stated) | -3.67% (inactive)
88 | CC(=O)N1CCN(C(=O)Nc2cccc(C(F)(F)F)c2)CC1 | -1.91% (inactive)
89 | CCC(=O)c1ccc(OCC(O)CN2CCN(c3cccc(C(F)(F)F)c3)CC2)cc1 (configuration not stated) | 38.7% (active)
90 | CN(C(=O)CC(NC(=O)c1ccccc1)(c1ccccc1)c1ccccc1)c1ccccc1 | 25.4% (inactive)
91 | CC(=C1C(=O)c2ccccc2C1=O)N1CCN(c2ccccn2)CC1 | 2.92% (inactive)
92 | Cc1cccc(-n2ncc(C#N)c2-n2cccc2)c1 | 20.2% (inactive)
